In the supplement of paper PMC10849652:
Of roughly 7,900 targets only a part is listed; those with a hit were picked by preference. About 0.6% of all pairs of compound and target were hits.

What was measured:
Test in all cases: log2 fold change, soluble protein after heating vs DMSO (PISA); higher = thermal stabilisation; K562 cells, 10 uM, 30 min; active = over 0.2 and 3.5 SD of the protein, either way, in both replicates (recomputed)
[1] = compound: C1=CC=C(C=C1)[C@H](COC2=CC3=C(C=C2)NC(=O)N3)NC(=O)C4=CC=CN(C4=O)CC5=CC(=C(C=C5)F)F
Method in brief: (§1)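 K562 cells at 2×10^6 cells/mL were given 10 μM compound for 30 min. Aliquots then went through 3 min of heating across 48°C-58°C, were pooled, and were extracted in PBS with 0.5% NP-40 at 4°C, and the supernatant after 21,000xg for 90 min was quantified by TMTpro 16plex LC-MS/MS with channel sums equalised. Thermal stability relative to control samples, from duplicates, is given as log2 fold change.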

[2] = compound: CC1=C(SC2=C1C(=N[C@H](C3=NN=C(N32)C)CC(=O)N)C4=CC=C(C=C4)Cl)C
Method in brief: as §1

[3] = compound: c1ccc([C@@H]2C[C@H]2NC2CCNCC2)cc1
Method in brief: as §1

[4] = compound: Cc1sc2c(c1C)C(c1ccc(Cl)cc1)=N[C@@H](CC(=O)OC(C)(C)C)c1nnc(C)n1-2
Method in brief: as §1

[5] = compound: CC1=C2C(=CC=C1)N=C(N(C2=O)C3=CC=CC=C3C)CN4C=NC5=C(N=CN=C54)N
Method in brief: as §1

Measured: log2 fold change

CLASP2 (UniProt O75122)
Chain of UniProt O75122 (O75122 whole entry, looked up): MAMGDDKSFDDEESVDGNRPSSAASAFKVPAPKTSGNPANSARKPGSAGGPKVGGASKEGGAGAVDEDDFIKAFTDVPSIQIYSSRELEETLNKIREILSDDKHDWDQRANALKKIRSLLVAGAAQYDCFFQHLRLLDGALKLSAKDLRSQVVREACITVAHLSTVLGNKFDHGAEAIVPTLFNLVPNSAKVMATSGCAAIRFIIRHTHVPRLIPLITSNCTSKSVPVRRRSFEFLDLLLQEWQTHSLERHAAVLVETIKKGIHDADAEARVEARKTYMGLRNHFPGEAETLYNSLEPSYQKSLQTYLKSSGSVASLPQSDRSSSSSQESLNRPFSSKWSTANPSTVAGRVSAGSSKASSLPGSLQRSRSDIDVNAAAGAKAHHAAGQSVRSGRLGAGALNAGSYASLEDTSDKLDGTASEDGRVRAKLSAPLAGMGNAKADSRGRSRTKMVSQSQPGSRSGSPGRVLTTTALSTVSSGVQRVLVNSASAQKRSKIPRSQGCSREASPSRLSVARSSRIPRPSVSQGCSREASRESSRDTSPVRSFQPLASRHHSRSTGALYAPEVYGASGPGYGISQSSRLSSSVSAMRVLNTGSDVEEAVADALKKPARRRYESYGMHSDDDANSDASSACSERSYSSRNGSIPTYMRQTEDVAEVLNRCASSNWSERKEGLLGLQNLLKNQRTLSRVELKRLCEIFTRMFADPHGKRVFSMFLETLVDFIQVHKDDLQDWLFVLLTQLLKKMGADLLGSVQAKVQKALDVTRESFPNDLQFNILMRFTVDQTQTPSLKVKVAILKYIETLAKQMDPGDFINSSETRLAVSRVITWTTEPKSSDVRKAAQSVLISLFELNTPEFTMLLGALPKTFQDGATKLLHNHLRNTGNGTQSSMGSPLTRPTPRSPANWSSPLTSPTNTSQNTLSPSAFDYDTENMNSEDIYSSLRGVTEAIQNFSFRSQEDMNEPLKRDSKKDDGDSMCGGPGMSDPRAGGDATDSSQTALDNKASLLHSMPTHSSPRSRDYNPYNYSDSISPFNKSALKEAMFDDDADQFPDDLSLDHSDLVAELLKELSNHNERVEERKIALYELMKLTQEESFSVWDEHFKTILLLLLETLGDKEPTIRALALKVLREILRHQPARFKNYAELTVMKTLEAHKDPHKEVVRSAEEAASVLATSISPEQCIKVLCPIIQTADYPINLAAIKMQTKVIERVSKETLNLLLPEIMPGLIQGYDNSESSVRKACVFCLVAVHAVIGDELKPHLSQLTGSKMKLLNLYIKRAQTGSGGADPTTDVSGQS
inactive: [1] 0.059 | [2] 0.117 | [3] -0.222

COMMD3-BMI1 (UniProt R4GMX3)
inactive: [2] -0.114 | [4] 0.002 | [3] 0.154

CHPT1 (UniProt Q8WUD6)
Chain of UniProt Q8WUD6 (Q8WUD6 whole entry, looked up): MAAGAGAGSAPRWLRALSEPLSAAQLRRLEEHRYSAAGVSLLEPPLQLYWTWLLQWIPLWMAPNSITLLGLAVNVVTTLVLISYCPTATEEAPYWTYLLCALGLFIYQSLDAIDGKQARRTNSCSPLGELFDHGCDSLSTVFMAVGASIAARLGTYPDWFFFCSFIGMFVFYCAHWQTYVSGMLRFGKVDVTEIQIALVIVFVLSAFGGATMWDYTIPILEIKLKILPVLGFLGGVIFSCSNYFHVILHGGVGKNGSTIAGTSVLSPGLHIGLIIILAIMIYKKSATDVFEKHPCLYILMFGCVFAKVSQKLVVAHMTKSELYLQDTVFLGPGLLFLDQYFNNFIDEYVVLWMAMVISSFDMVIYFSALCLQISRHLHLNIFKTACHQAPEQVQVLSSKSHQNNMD
inactive: [2] 0.003 | [4] -0.198 | [3] 0.11

CDCA2 (UniProt Q69YH5)
Chain of UniProt Q69YH5 (Q69YH5 whole entry, looked up): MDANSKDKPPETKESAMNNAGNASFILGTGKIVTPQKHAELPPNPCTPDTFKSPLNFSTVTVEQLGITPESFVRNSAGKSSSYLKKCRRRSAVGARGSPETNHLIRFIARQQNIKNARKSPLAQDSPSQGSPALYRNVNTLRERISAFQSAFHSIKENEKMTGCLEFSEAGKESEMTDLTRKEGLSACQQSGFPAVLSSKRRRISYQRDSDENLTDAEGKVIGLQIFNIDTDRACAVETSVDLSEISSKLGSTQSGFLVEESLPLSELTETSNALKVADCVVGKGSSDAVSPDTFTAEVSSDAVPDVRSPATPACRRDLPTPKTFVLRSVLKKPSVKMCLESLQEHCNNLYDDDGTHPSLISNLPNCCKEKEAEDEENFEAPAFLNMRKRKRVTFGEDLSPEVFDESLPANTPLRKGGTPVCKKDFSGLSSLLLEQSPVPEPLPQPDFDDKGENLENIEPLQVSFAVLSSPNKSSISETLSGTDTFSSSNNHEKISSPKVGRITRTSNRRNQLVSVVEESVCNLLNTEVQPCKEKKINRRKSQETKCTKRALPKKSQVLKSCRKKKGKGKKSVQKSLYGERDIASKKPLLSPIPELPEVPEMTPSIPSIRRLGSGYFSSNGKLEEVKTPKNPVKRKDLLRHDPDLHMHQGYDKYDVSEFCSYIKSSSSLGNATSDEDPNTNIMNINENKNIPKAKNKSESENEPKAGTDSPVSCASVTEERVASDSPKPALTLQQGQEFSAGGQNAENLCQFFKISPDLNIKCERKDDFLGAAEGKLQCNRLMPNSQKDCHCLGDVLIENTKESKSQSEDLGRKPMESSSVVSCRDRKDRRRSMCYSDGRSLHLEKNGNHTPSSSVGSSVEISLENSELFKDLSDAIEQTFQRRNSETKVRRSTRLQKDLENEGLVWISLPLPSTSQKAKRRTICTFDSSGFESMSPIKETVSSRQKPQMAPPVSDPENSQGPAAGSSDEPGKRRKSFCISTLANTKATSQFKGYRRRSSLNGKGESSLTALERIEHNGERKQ
inactive: [2] 0.035 | [5] 0.05 | [4] -0.003 | [3] -0.077

C22orf39 (UniProt Q6P5X5)
Chain of UniProt Q6P5X5 (Q6P5X5 whole entry, looked up): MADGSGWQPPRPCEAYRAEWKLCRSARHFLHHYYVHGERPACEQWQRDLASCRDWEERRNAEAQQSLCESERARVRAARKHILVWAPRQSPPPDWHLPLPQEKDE
inactive: [1] 0.126 | [2] 0.145 | [4] -0.06 | [3] -0.037

CFAP47 (UniProt Q6ZTR5)
inactive: [1] 0.068 | [5] 0.173

CCNT2 (UniProt O60583)
Chain of UniProt O60583 (O60583 whole entry, looked up): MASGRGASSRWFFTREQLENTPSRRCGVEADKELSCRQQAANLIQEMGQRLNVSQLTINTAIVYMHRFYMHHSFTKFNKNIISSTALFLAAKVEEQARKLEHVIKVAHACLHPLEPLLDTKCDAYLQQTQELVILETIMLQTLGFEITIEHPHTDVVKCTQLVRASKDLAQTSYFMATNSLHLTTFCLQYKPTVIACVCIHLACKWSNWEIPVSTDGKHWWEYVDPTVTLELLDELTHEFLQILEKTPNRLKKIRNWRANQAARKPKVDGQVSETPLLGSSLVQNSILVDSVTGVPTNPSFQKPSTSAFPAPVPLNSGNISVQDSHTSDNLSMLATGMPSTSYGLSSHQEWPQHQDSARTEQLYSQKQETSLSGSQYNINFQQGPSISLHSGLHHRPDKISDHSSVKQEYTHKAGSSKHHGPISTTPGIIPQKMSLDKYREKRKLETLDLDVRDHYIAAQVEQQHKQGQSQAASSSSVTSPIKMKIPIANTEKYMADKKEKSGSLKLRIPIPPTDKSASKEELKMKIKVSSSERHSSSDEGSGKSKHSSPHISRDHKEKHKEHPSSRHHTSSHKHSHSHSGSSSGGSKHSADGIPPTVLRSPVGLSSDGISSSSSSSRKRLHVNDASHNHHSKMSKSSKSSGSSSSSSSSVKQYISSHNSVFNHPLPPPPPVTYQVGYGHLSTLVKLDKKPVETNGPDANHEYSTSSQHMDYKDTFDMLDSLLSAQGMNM
inactive: [4] 0.061

CNN1 (UniProt P51911)
Chain of UniProt P51911 (P51911 whole entry, looked up): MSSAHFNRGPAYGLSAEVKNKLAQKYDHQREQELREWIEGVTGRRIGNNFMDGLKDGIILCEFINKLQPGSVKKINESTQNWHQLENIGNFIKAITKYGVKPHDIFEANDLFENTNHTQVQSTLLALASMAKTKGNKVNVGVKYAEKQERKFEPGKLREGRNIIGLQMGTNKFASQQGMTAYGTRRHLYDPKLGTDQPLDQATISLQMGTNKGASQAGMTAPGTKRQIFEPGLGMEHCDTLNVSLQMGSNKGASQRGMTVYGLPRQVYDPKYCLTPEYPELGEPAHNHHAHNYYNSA
inactive: [2] 0.228 | [5] -0.063 | [4] -0.004 | [3] 0.156
